Most compounds without a hit are left out; they make up all but 10% or so of the library.
IMPase inh – cell-permeable inhibitors of inositol monophosphatase (IMPase); inhibition (IP1 accumulation), % at 46.1 µM; 120,000 tested, under 10 active; P97697; CHO-M1 cells, IP1 accumulation, HTRF TR-FRET ratio; active means well fitted curve in the direction sought with a large enough effect in the signal ratio, not every such curve was filed as active; inconclusive means small, poorly fitted or top-dose-only effect, or a change in a side signal; inactive means no such curve, though single readings can be large or run the other way; the % refers to the signal ratio;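 further: cells stimulated with carbachol in lithium chloride buffer; plate controls were DMSO basal wells for no effect and reference inhibitor wells for full effect; higher means more IMPase inhibition seen as more IP1 and lower FRET ratio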
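Seeded CHO-M1 cells were dosed with compound at up to 46 uM, stimulated with carbachol for 30 min, then lysed in IP-One detection reagents. Higher IP1 lowers the TR-FRET signal.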
PNC inhibitor – inhibitors of perinucleolar compartment assembly; PC3M PTB-GFP, PNC prevalence imaging, 16 h; active compounds read low; activity change (PNC), negative = inhibition, % at 10 µM; hit rate 3.1% among 140,000; AID 2417;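 active means readout at or below -70, meaning at least 70% loss of cells showing the perinucleolar compartment, a nuclear body marking cancer cells; inconclusive means readout between -30 and a set limit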;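 further: plate controls were DMSO wells for no effect and camptothecin positive control wells for full effect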
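Compounds are pinned in duplicate onto adhered PC3M cells stably expressing GFP-tagged PTB and incubated 16 h at 37 C. Cells are then fixed, nuclei stained with Hoechst, and PNC-positive cells counted.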
HPGD inh – HPGD (human) dehydrogenase inhibition; hit rate 4.3% among 150,000; Potency, µM, without a hit: top-dose activity change, negative = inhibition, hits mostly inhibitors; AID 894; purified HPGD, NADH fluorescence kinetic, PGE2 substrate; further: potency means the concentration at half of the fitted maximal effect
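NADH formation kinetics: reaction with 30 uM PGE2 and 1 mM NAD+ (final), 20 nM enzyme, Tris-HCl pH 8 with Tween 20, after 15 min compound preincubation at room temperature. Fluorescence change, last versus first of five reads.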
Lamin A splicing – changes lamin A minigene splicing in HeLa cells | HeLa LMNA splicing GFP/RFP minigene ratio, 48 h | Potency, µM (titrated, usually from 46.1 µM), for inactives: at the top dose ratio change, negative = inhibition, hits mostly inhibitors | hit rate 0.01% among 200,000 | AID 1487; active means well fitted inhibition curve with a large enough effect in the signal ratio, with a control signal flat, not every such curve was filed as active; inconclusive means small, poorly fitted or top-dose-only effect, or effect the other way, or a change in a side signal; the % refers to the signal ratio; further: potency means the concentration at half of the fitted maximal effect
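S3 HeLa stable clones carrying a lamin A-EGFP splicing minigene plus DsRed2 were seeded at 600 cells/well in Opti-MEM with 2% FBS, pin-dosed and incubated 48 h at 37°C. Acumen cytometry (488 nm) gave the GFP/RFP total-intensity ratio.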
ALDH1A1 block – blocks purified human ALDH1A1 activity; P00352; Purified ALDH1A1, NADH fluorescence, propionaldehyde substrate; Potency, µM (series often up to 75.3 µM), for inactives: at the top dose activity, negative = inhibition, most hits filed as inhibitors; hit rate 7.3% among 220,000;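 further: potency means the concentration at half of the fitted maximal effect; plate controls were no enzyme wells and a reference inhibitor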
Target sequence (P00352 whole entry, looked up): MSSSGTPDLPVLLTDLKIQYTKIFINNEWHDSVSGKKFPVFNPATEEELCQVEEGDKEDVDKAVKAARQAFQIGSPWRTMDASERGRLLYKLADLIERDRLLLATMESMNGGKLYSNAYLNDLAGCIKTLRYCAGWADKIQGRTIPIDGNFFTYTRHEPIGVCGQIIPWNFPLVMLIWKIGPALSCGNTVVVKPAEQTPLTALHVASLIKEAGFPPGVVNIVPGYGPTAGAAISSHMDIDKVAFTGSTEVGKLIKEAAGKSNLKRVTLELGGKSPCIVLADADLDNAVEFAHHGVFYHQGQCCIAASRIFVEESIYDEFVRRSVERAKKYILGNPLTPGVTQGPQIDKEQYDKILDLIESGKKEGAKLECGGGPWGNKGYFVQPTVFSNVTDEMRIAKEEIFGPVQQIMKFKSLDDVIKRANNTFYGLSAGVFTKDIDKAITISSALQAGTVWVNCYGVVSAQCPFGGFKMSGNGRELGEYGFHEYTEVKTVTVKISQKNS
KinaseGlo FLuc – counter-screen: inhibitors of Kinase-Glo firefly luciferase. Q27757. Kinase-Glo luciferase, ATP luminescence, 8 min. Potency, µM (doses to about 38.3 µM), for inactives: top-dose activity change, negative = inhibition, hits mostly inhibitors. hit rate 0.28% among 200,000. AID 1379; active means well fitted inhibition curve with a large enough effect; inconclusive means small, poorly fitted or top-dose-only effect; further: potency means the concentration at half of the fitted maximal effect; nearly all actives have a fitted effect of over 60% in size
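Compounds were added to a substrate mix at pH 7.2 (50 mM imidazole, 10 uM ATP, within the enzyme's linear range), followed by Kinase-Glo detection reagent; luminescence was measured after 8 minutes at ambient temperature.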
Starred values were filed as active, the others as inactive; ? = inconclusive; / = no result shown; ! = not confirmed by another sample; [ ] = another dose, or the depositor's remark. Unless noted, the call rests on the fitted dose curve; in most records, active means well fitted inhibition curve with a large enough effect (not every such curve was filed as active); inconclusive means small, poorly fitted or top-dose-only effect, or another doubt; inactive means no such curve, though single readings can be large or run the other way. Unless noted, on the % scale 0 is the no-effect control and ±100 the full control effect.

SMILES	IMPase inh	PNC inhibitor	HPGD inh	Lamin A splicing	ALDH1A1 block	KinaseGlo FLuc
CCOC(=O)c1ccc(N2C(=O)C=CC2=O)cc1	7	?	1.4µM*	?	0.063µM*	-5%
CCOC(=O)C(=O)Nc1ccc(OCc2ccccc2)cc1	/	/	/	-4%[46 µM]	25µM*	-11%
CCn1c(CCn2c3ccccc3c3ccccc32)n[nH]c1=S	/	12	?	?	28µM*	2%
COc1ccccc1OCCCCn1c(-c2ccc(Cl)cc2)nc2ccccc2c1=O	0	/	/	/	/	/
Cc1ccc2nc(N3CCOCC3)c(C=O)c(=O)n2c1	/	/	/	/	25µM*	2%
COC(=O)C/C=C/[C@@H](C)[C@@H](Cc1ccccc1Br)OC	/	/	-12%	/	-6%	1%
CCCCc1ccc(NC(=S)Nc2ccc(Nc3ccc(OC)cc3)cc2)cc1	13	11	?	?	7.1µM*	0%
CC(Oc1ccc(F)cc1)C(=O)NN (stereo not given)	/	22	-10%	-8%	5µM*	-1%
Cn1nc(C(=O)OCCN2C(=O)c3ccccc3C2=O)c2ccccc2c1=O	-1	28	20µM*	-6%	3%	0%
O=S(=O)(NC1=NCCCCC1)c1ccc2ccccc2c1	/	4	-15%	-6%	1%	0%
COC(=O)c1ccccc1NC(=O)Cn1c(=O)n(-c2cccc(OC)c2)c(=O)c2c(C)c(C(=O)N(C)C)sc21	/	/	/	-1%[46 µM]	/	/
O=C(Nc1cc2c(cc1C(=O)c1ccc(Br)cc1)OCCO2)c1ccc(Cl)cc1	-5	/	/	/	/	/
O=C(Cn1c(-c2cccs2)cc2ccccc21)NCc1ccccc1Br	/	/	/	-12%[46 µM]	/	/
Cc1ccc(CN2C(=O)C3(c4ccccc42)N(c2cccc(F)c2)C(=O)CS3(=O)=O)cc1 (stereo not given)	/	/	/	-20%[46 µM]	/	/
COc1ccccc1NS(=O)(=O)c1ccc(O)c(NC(=S)NCC2CCCO2)c1 (stereo not given)	/	/	/	4%[46 µM]	5.6µM*	/
O=C(N/N=C\c1ccc(-c2ccc([N+](=O)[O-])cc2)o1)C1COc2ccccc2O1 (stereo not given)	/	?	20µM*	?	0%	-7%
COc1ccc(-n2c(=S)[nH]c3cc(C(=O)NCc4ccco4)ccc3c2=O)cc1OC	0	-22	-13%	11%	0.11µM*	8%
O=C1c2ccccc2C(=O)c2c(Nc3cc4c5c(ccc6c7ccc8c9c(cc(Nc%10cccc%11c%10C(=O)c%10ccccc%10C%11=O)c(c3c56)c97)-c3ccccc3C8=O)C(=O)c3ccccc3-4)cccc21	/	/	-4%	/	-12%[13.5 µM]	-4%[7.66 µM]
CCN(CC)c1ccc(/C=N/N2CCN(Cc3ccccc3)CC2)cc1	/	/	/	21%[46 µM]	7.9µM*	0%
CN1CCN(C(=O)c2ccc(CSc3nc4ccncc4n3Cc3ccc(F)cc3)cc2)CC1	/	30	16µM*	?	-2%	-2%
Cc1ccccc1NC(=S)/C(=C(\[O-])c1ccc(C)c([N+](=O)[O-])c1)[n+]1ccccc1	/	-20	-2%	-8%	-13%	1%
O=C(c1cc2ccccc2o1)c1cccs1	-11	-7	-27%	2%	-9%	-3%
Cc1ccccc1Cn1c(O)c(N=NC(=S)Nc2ccccc2F)c2ccccc21	/	/	/	?	32µM*	-2%
N/C(Cc1cccc2ccccc12)=N\OC(=O)c1cccs1	/	-29	-10%	8%	5%	-1%
CCOC(=O)c1sc(NC(=O)c2ccco2)nc1-c1ccccc1	-20	-5	-12%	-9%	-2%	-4%
SMILES	IMPase inh	PNC inhibitor	HPGD inh	Lamin A splicing	ALDH1A1 block	KinaseGlo FLuc
CC(C)c1ccc(S(=O)(=O)/N=C2/C=C(Sc3ncn[nH]3)C(=O)c3ccccc32)cc1	?	?	1.4µM*	?	1.8µM*	-8%
CC1=C(C(=O)N(C)C)C(c2ccc(C)s2)NC(=S)N1 (stereo not given)	/	/	/	18%[46 µM]	25µM*	-4%
CCN(CC)S(=O)(=O)c1ccc2c(c1)nc(CN(C)C(=O)Nc1cccc(Cl)c1)n2C	/	/	/	-10%[46 µM]	/	/
COc1ccc(N2C(=O)CC(N3CCN(c4ccccc4F)CC3)C2=O)cc1 (stereo not given)	-2	-97*	-4%	7%	?	1%
Cc1c(Cl)cccc1NC(=O)CSc1nc(=O)n(Cc2ccccn2)c2c1CCC2	/	/	/	-5%[46 µM]	/	/
C[C@H]1[C@H](C)CC[C@]2(C(=O)O)CC[C@]3(C)C(=CCC4[C@@]5(C)C[C@@H](O)[C@H](O)[C@@](C)(CO)[C@@H]5CC[C@]43C)[C@H]12 (stereo not given in full)	-2	/	-4%	/	4%	2%
CC(C)(C)c1ccc2c(c1)C(=O)c1ccccc1C2=O	3	?	/	-5%	?	/
Cc1nn(CCc2n[nH]c(=S)n2C2CCCCC2)c(C)c1Br	5	-24	25µM*	8%	20µM*	-2%
C/C=C/OC(=O)NC(c1ccccc1)[C@@]1(C(=O)OC)CCCC1=O (stereo not given in full)	/	/	/	/	6%[13.5 µM]	/
Cc1cc(NC(=O)c2ccccc2)sc1C	-2	0	-19%	4%	-15%	11µM*
CCOC(=O)c1c(-c2ccc(OC)cc2)csc1/N=C/C1C(=O)CCCC1=O	/	/	/	14%[46 µM]	5µM*	-2%
C[C@@](N)(/C=C\c1ccccc1)C(=O)O	/	/	-6%	/	11%[13.5 µM]	-2%[7.66 µM]
CCOC(=O)c1ccc(N2N=C(C)/C(=C/C=C/c3ccco3)C2=O)cc1	-7	29	-25%	0%	0.22µM*	-11%
COc1cccc(OC)c1C(=O)NC(=S)Nc1ccc2c(c1)OCCO2	/	/	/	/	-2%	0%
COc1cc(CN2CCNC(=O)C2CC(=O)NCCC2=CCCCC2)cc(OC)c1 (stereo not given)	/	/	/	?	20µM*	2%
